Source: PubChem BioAssay (NMMLSC)
MEKK2wt PB1 HTS: raises or lowers MEK5 binding to wildtype human MEKK2 PB1 domain; hit rate 1.1% among 290,000; binding response (% of control), % at 10 µM; bead flow cytometry, Alexa488-MEK5 binding to MEKK2 WT; actives lie on both sides; AID 1531; Q9Y2U5; in the data active = binding response below about 67% or above about 130%
MEKK3 PB1 HTS: modulators (inhibitors or enhancers) of MEK5 binding to human MEKK3 PB1 domain; hit rate 1.4% among 290,000; Q99759; AID 1529; binding response (% of control), % at 10 µM; bead-based flow cytometry, Alexa488-MEK5 binding to MEKK3; actives lie on both sides; 0 = blocked by unlabeled MEK5, 100 = vehicle;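 active = binding response more than 3 SD above or below the average of its plate-row segment, actives on both sides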;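 also: Alexa488 bead fluorescence after subtracting the streptavidin-only scavenger bead signal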
GRK2 inh: blocks RNA aptamer binding to human GRK2; hit rate 0.59% among 330,000; P25098; bead flow cytometry, FAM-aptamer displacement from GRK2; AID 488847; inhibition of aptamer binding, % at 10 µM;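 active = inhibition of aptamer binding above 40%, roughly 3 SD of noise, on plates passing a quality check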;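 also: median bead fluorescence of bound FAM aptamer so fluorescent compounds give negative values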
MEKK2 mut-MEK5: signal of MEK5 binding to mutant human MEKK2 PB1 domain; bead flow cytometry, Alexa488-MEK5 binding to MEKK2 mutant; percent response, % at 10 µM; hit rate 0.35% among 290,000; AID 1530; in the data active = percent response above about 24%, passing the limit was not always enough
MEKK2wt confirm: raises or lowers MEK5 binding to wildtype human MEKK2, retest. shares compounds with MEKK3 PB1 HTS. bead flow cytometry, Alexa488-MEK5 binding to MEKK2 WT; actives lie on both sides. binding response (% of control), % at 10 µM. hit rate 2.4% among 5,900; in the data active = binding response below about 16% or above about 210%; inactive = in between
MEKK2mut-MEK5: signal of MEK5 binding to mutant human MEKK2, retest | AID 1893 | hit rate 2% among 5,900 | percent response, % at 10 µM | shares compounds with MEKK3 PB1 HTS | bead flow cytometry, Alexa488-MEK5 binding to MEKK2 mutant; in the data active = percent response mostly above about 71%, no sharp cut-off; inactive = mostly below about 38%;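 also: higher means compound restores mutant binding toward wildtype level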
MEKK3-MEK5 inh: confirmation of inhibitors of MEK5 binding to human MEKK3. shares compounds with MEKK3 PB1 HTS. bead flow cytometry, Alexa488-MEK5 binding to MEKK3; stronger effect = lower value. binding response (% of control), % at 10 µM. hit rate 1.8% among 5,900. AID 1894;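 active = binding response below 72% of control, or above a set upper limit, though filed actives all read lower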;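 also: 100% = DMSO only wells and 0% = binding blocked by excess unlabeled MEK5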
* = called active by the depositor; / = not tested or not shown; ! = not active in a repeat; [ ] = another dose, or the depositor's remark. An excerpt weighted towards active compounds, which were near 2.5% of everything screened.

SMILES	MEKK2wt PB1 HTS	MEKK3 PB1 HTS	GRK2 inh	MEKK2 mut-MEK5	MEKK2wt confirm	MEKK2mut-MEK5	MEKK3-MEK5 inh
O=C(CN1CCCc2ccccc21)N/N=C/c1ccccc1O	101	128*	0	2	100	0	102
CC(C)(C)N(Cc1ccccc1)C(=O)c1cc2ccccc2o1	92	97	1	2	/	/	/
O=C1CN(C(=O)c2ccccn2)c2ccccc2N1	112	107	0	8	/	/	/
CCOC(=O)C1CCN(C(=O)CSc2ccc(Cl)cc2)CC1	108	129*	1	1	100	-5	100
O=C(Nc1ccc(Br)c(C(F)(F)F)c1)c1ccc(C(F)(F)F)cc1	139*	119	1	10	141	18	103
Cc1ccc(-c2cc(C(=O)N3CCCCC3)c3ccccc3n2)cc1C	98	99	0	3	/	/	/
CCC(=O)Nc1ccc(C(=O)CSc2nnc(-c3ccc(NS(C)(=O)=O)cc3)n2C)cc1OC	94	73*[inhibitor]	2	-1	103	4	104
CCN1C(=O)[C@@H]2[C@@H](c3ccc(SC4CCCCC4)cc3)N3CCC[C@@]3(C(=O)OC)[C@@H]2C1=O	/	/	0	/	/	/	/
CCS(=O)(=O)N1Cc2ccccc2CC1C(=O)Nc1ccc(OC)cc1 (stereo not drawn)	1.0*[inhibitor]	2.0*[inhibitor]	0	-23	96	-4	97
O=C(COC(=O)c1c(F)cccc1F)Nc1ccc(N2CCCCC2)cc1	/	/	0	/	/	/	/
CCn1nc(C)c(NS(=O)(=O)c2ccc(C)cc2)c1C	88	73*[inhibitor]	2	2	104	7	107
COc1ccc(CCN(C)C(=O)COc2cccc(-n3cnnn3)c2)cc1OC	/	/	0	/	/	/	/
O=C(NCCCN1CCOCC1)c1cc2c([nH]c3ccccc32)c(-c2cccc(Br)c2)n1	161*	112	0	31*	177	36	110
Cc1ccc(NC(=O)CSCc2n[nH]c(=O)[nH]2)c(Br)c1	104	102	1	1	/	/	/
Cc1ccccc1NC1=NC(=S)N(CC(N)=O)C12CCOC(C)(C)C2 (stereo not drawn)	48	47*[inhibitor]	1	-8	99	1	104
Cc1csc(-c2cnn(-c3ccccc3)c2NC(=O)c2cccc(C(F)(F)F)c2)n1	119	131*	0	7	109	8	102
Cc1n[nH]c(C)c1CCNC(=O)C1CCC(=O)N(Cc2ccccc2F)C1 (stereo not drawn)	108	107	0	10	/	/	/
CCOc1ccc(C(C#N)N2CCOCC2)cc1OC (stereo not drawn)	2.0*[inhibitor]	2.0*[inhibitor]	0	-21	103	-2	104
CCCCC1(C)Cc2ccccc2C(=S)N1 (stereo not drawn)	2.0*[inhibitor]	2.0*[inhibitor]	0	-16	108	2	103
CN1CCN(C2=Cc3cc(Cl)ccc3Sc3cc(F)ccc32)CC1	202*	83	0	53*	164	26	103
Fc1ccc(/C=C\c2nccc3c2[nH]c2ccccc23)cc1	195*	112	2	36	181	43	109
COc1ccccc1NC(=O)C(C/C=C(\C)Cl)C(C)=O (stereo not drawn)	83	79*[inhibitor]	0	-9	103	-6	101
Cc1csc(SCC(=O)Nc2sccc2C(N)=O)n1	1.0*[inhibitor]	2.0*[inhibitor]	1	-16	95	-3	101
CC1Cc2ccccc2N1C(=O)CSc1ncccn1 (stereo not drawn)	/	/	0	/	/	/	/
CC/C(=C(\c1ccc(O)cc1)c1ccc(OCCN(C)C)cc1)c1ccccc1	180*	78	0	43	182	39	102
CC(C)OCCCNC(=O)CCN1C(=O)COc2ccccc21	-2.0*[inhibitor]	1.0*[inhibitor]	2	-20	108	6	106
COc1ccccc1N1CCN(C(=O)NC23CC4CC(CC(C4)C2)C3)CC1	108	99	0	1	/	/	/
O=C(/C=C/c1ccccc1)NC1CCS(=O)(=O)C1 (stereo not drawn)	95	72*[inhibitor]	/	0	99	-5	102
